# According to the supplement of paper PMC10681739:
# What was measured:
# RUNX1 [1] = target: RUNX1 (UniProt Q01196); experiment: RUNX1 binding intensity (PBM fluorescence), RUNX1 alone (arbitrary fluorescence units); higher = stronger binding; settings: RUNX1 concentration 2 nM; ETS1 concentration 0 nM
# Description: (§1)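 Cooperative gcPBM on 36-bp genomic probes with neighbouring ETS1 and RUNX1 sites. Recombinant human RUNX1 (2 nM) was incubated alone or with ETS1 (25 nM) and detected with anti-RUNX1 antibody plus Alexa488 secondary. Values are medians over 4 replicate spots; the RUNX1+ETS1 data were normalised to the RUNX1-only data. The probes sit in constant array flanks that are not printed.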
# ETS1 [2] = target: T1, ETS1 (UniProt P14921); experiment: ETS1 binding intensity (PBM fluorescence) in presence of RUNX1, normalised to ETS1-only experiment (arbitrary fluorescence units); higher = stronger binding; settings: ETS1 concentration 1 nM; RUNX1 concentration 25 nM
# T1 sequence: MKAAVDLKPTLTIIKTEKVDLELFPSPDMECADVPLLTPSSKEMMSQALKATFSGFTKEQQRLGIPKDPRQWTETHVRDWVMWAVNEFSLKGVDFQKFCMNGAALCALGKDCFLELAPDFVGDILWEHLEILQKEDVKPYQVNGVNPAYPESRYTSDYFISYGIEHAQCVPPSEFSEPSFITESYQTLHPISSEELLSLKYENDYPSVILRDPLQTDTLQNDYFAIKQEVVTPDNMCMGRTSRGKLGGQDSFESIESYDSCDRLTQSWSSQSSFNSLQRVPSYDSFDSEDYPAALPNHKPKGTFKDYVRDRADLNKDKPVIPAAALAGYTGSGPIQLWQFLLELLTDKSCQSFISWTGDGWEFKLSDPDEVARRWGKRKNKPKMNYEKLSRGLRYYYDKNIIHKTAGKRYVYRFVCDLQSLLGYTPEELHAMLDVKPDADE
# RUNX1 [3] = target: RUNX1 (UniProt Q01196); experiment: RUNX1 binding intensity (PBM fluorescence) in presence of ETS1, normalised to RUNX1-only experiment (arbitrary fluorescence units); higher = stronger binding; settings: RUNX1 concentration 2 nM; ETS1 concentration 25 nM
# Description: as §1
# ETS1 [4] = target: T1, ETS1; experiment: ETS1 binding intensity (PBM fluorescence), ETS1 alone (arbitrary fluorescence units); higher = stronger binding; settings: ETS1 concentration 1 nM; RUNX1 concentration 0 nM
# 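Throughout, for RUNX1 binding intensity (PBM fluorescence) in presence of ETS1, normalised to RUNX1-only experiment: Full-length recombinant human ETS1 or RUNX1 bound to double-stranded 36-bp genomic probes on microarrays, detected by protein-specific primary antibody and Alexa488 secondary, spot fluorescence as median of four replicate spots.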
# 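Throughout, for RUNX1 binding intensity (PBM fluorescence), RUNX1 alone: Full-length recombinant human RUNX1 bound to double-stranded 36-bp genomic probes on a high-density microarray, scored as Alexa488 fluorescence per spot via anti-RUNX1 antibody, median of four replicate spots.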
# Sequence of RUNX1 (Q01196 whole entry): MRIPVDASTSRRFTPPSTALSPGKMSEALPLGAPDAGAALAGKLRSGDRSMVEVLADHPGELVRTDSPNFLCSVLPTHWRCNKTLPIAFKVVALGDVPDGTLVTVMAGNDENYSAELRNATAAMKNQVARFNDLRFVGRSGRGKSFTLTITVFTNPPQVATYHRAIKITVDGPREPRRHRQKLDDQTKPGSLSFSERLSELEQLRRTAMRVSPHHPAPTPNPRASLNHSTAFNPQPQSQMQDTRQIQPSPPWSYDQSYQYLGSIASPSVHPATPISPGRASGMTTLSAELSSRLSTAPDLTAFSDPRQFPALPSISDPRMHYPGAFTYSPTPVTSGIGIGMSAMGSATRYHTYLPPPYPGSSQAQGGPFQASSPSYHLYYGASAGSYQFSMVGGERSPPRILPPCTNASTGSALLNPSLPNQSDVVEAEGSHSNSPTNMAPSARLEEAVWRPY
sequence,measurement,setting,value
GTGCAGACAGGAAATAGCTGCTCTGCGGCAGCCCGA,RUNX1 binding intensity,RUNX1 [1],752
same,ETS1 binding intensity,ETS1 [2],6350
same,RUNX1 binding intensity,RUNX1 [3],1070
CGGAGGCGGCCGGAAGTAGCGCTGCGGTTGGCAGCT,RUNX1 binding intensity,RUNX1 [1],937
same,ETS1 binding intensity,ETS1 [2],64100
same,RUNX1 binding intensity,RUNX1 [3],6060
TCCGGAAATAGATAATATCTAGTTAAACCTCAAAAT,RUNX1 binding intensity,RUNX1 [1],786
same,ETS1 binding intensity,ETS1 [2],2850
same,RUNX1 binding intensity,RUNX1 [3],965
CAGATCCGGCGTGGACGAAGCTCGGGAACCACAACA,RUNX1 binding intensity,RUNX1 [1],798
same,ETS1 binding intensity,ETS1 [2],456
same,RUNX1 binding intensity,RUNX1 [3],1150
CTTACAGATAAGGAAACTGAGGTTAAAATGTAGGGG,ETS1 binding intensity,ETS1 [4],681
AGGCAAACTACAGGAAGATCCTGCCCGCAACTTGGT,RUNX1 binding intensity,RUNX1 [1],785
same,ETS1 binding intensity,ETS1 [2],2160
same,RUNX1 binding intensity,RUNX1 [3],931
GTGCAGGCCGGAAGGAAAAGGGTTGTGGGGCTCATT,ETS1 binding intensity,ETS1 [4],1180
ACAACCCGGAAGTTGGCGCAGCGCGGTTGCCAATGG,RUNX1 binding intensity,RUNX1 [1],671
same,ETS1 binding intensity,ETS1 [2],4910
same,RUNX1 binding intensity,RUNX1 [3],1300
CTCCCCCCACGACTTCCCTCTGTGGCCCCGGGCCGC,ETS1 binding intensity,ETS1 [4],677
